The source of these data is PubChem BioAssay.

Assay [1] relates to Wnt5a (protein binding on small-molecule microarray). In words: Wnt5a binders on small-molecule microarray, primary screen, biophysical, 635/667 nm fluorescence (AID 1142).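 Note: fluorescence read at 667 nm with signal to noise per printed feature.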 To be noted: 635 nm fluorescence, higher = more signal.
Assay [2] in a line: cell viability in Huh7 cells, primary screen, cytotoxicity control for HCV replication inhibitor project, CellTiter-Glo luminescence, basal, 48 h (AID 1143).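 Note: Huh7 hepatoma cells carrying a hepatitis C replication reporter with no stimulus; test concentration not given here.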 To be noted: Huh7 HCV replicon, higher = more signal, called active from +8 up or from −8 down.
Assay [3] in a line: P. aeruginosa biofilm formation inhibitors, primary screen, PAO1 strain, BacTiter-Glo luminescence, LB-PBS (AID 1144). To be noted: 12 h, higher = more signal.
A short description of assay [4]: CREB reporter modulators without forskolin, primary screen, cell-based, PC12, CRE-LacZ reporter, unstimulated (AID 1145). To be noted: no forskolin, luminescence, 4.5 h, higher = more signal, called active from +8 up or from −8 down.
Assay [5] can be described thus: CREB reporter modulators under forskolin, primary screen, cell-based, PC12, CRE-LacZ reporter, forskolin-stimulated (AID 1146).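 Note: PC12 cells with 6xCRE LacZ reporter stimulated by forskolin 10 µM; beta-galactosidase reporter signal reflecting CREB driven transcription.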 To be noted: luminescence, 4.5 h, higher = more signal, called active from +8 up or from −8 down.
The target in assay [6] is Streptavidin (Streptomyces avidinii) (UniProt P22629). The assay can be described thus: streptavidin binders on small-molecule microarray, primary screen, artefact control for SMM compound annotation, biophysical, 635/667 nm fluorescence (AID 1147).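 Note: signal reflects streptavidin binding to arrayed compounds as a control protein.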 To be noted: streptavidin binding, higher = more signal.
A short description of assay [7]: small-molecule binders of probe aInhba, primary screen, biochemical, small-molecule microarray, 635/667 nm fluorescence (AID 1148).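 Note: score merges 667nm spot fluorescence with signal-to-noise for antibody binding to printed compounds.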 To be noted: higher = more signal.
Assay [8] addresses Torsin-1A (Homo sapiens) (UniProt O14656). In words: torsin A binders from cell lysate, primary screen, small-molecule microarray, wild-type, 635/667 nm (AID 1149). To be noted: COS7 hTOR1A-WT lysate, 635 nm fluorescence, higher = more signal.
Assay [9] shares this target. The assay can be described thus: small-molecule binders of mutant TOR1A in lysate, primary screen, cell lysate, small-molecule microarray, COS7 lysate, 635/667 nm fluorescence (AID 1150).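 Note: score pools 667 nm emission and signal to noise measuring lysate protein binding.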 To be noted: COS7 hTOR1A mutant lysate, 635 nm fluorescence, higher = more signal.
Assay [10] deals with Sonic hedgehog protein (Shh). The assay can be described thus: small-molecule binders of Shh protein, primary screen, biochemical, small-molecule microarray, 635/667 nm fluorescence (AID 1151).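 Note: Shh protein binding to compounds spotted on small-molecule microarray slides; score combines spot fluorescence intensity with signal-to-noise across triplicate slides.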 To be noted: small-molecule microarray binding, 635 nm fluorescence; higher = more signal.
The nature of assay [11]: E. coli DRC41 culture turbidity changes, primary screen, E. coli filamentation inducer project, strain DRC41, OD650, 48 h (AID 1152).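 Note: E. coli MC1000 strain DRC41 lacking acrAB efflux pump and sulA.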 To be noted: E. coli DRC41 (acrAB sulA), higher = more signal, called active from +8 up or from −8 down.
Assay [12] can be described thus: small-molecule binders of probe aLefty1, primary screen, biochemical, small-molecule microarray, 635/667 nm fluorescence (AID 1153).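 Note: score merges spot fluorescence with signal-to-noise ratio from the scanned slide images.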 To be noted: higher = more signal.
A short description of assay [13]: PSAC antagonists in infected red cells, primary screen, cell-based, P. falciparum Indochina, OD700, 1 h (AID 1154). To be noted: P. falciparum Indochina infected RBC osmotic lysis, higher = more signal, called active from +8 up or from −8 down.
Assay [14] is described as follows: PSAC antagonists in infected red cells, primary screen, cell-based, P. falciparum Indochina, OD700, 2 h (AID 1155).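 Note: lysis reports solute entry through the parasite surface anion channel PSAC; channel blockers reduce lysis of infected cells.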 To be noted: P. falciparum Indochina infected erythrocytes, osmotic lysis OD700; higher = more signal, called active from +8 up or from −8 down.
Assay [15] is described as follows: osmotic lysis modulators in infected erythrocytes, primary screen, PSAC antagonist project, cell-based, P. falciparum Indochina, OD700, 3 h (AID 1156). To be noted: higher = more signal, called active from +8 up or from −8 down.
Assay [16] can be described thus: PSAC antagonists in infected red cells, primary screen, cell-based, P. falciparum Indochina, OD700, 18 h (AID 1157). To be noted: P. falciparum Indochina infected erythrocytes, osmotic lysis OD700, 18 h; higher = more signal, called active from +8 up or from −8 down.
Assay [17] can be described thus: modulators of S6 phosphorylation in cells, primary screen, cell-based, A549, cytoblot, luminescence, serum-stimulated (AID 1158).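 Note: serum-stimulated A549 lung adenocarcinoma cells; signal is phosphorylated S6 detected by cytoblot immunostaining with HRP secondary.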 To be noted: A549 phospho-S6 cytoblot, 5 h, higher = more signal.
Assay [18] addresses NADPH oxidase 2 (Homo sapiens) (UniProt P04839). The assay can be described thus: NOX2-dependent H2O2 signal modulators, primary screen, NOX inhibitor project, cell-based, HEK293-NOX2, PMA-stimulated, Amplex Red fluorescence (AID 1159). Note: test concentration not given here. To be noted: 45 min, higher = more signal, called active from +8 up or from −8 down.
For assay [19], the target named is NADPH oxidase 4 (Homo sapiens) (UniProt Q9NPH5). The assay can be described thus: NOX4-dependent H2O2 signal modulators, primary screen, NOX inhibitor project, cell-based, HEK293-NOX4, tetracycline-induced, Amplex Red fluorescence (AID 1160). To be noted: 45 min, higher = more signal, called active from +8 up or from −8 down.
Assay [20] has as its target NADPH oxidase 5 (Homo sapiens) (UniProt Q96PH1). The assay can be described thus: NOX5-dependent H2O2 signal modulators, primary screen, NOX inhibitor project, cell-based, HEK293-NOX5, Amplex Red fluorescence (AID 1161). To be noted: HEK293-NOX5, ionomycin, 45 min, higher = more signal.

Each structure is given as a SMILES string. Active and inactive are the calls of the source. Unless noted, the rule behind the calls is not given here.

Sequence of Torsin-1A (Homo sapiens) (O14656 whole entry, looked up): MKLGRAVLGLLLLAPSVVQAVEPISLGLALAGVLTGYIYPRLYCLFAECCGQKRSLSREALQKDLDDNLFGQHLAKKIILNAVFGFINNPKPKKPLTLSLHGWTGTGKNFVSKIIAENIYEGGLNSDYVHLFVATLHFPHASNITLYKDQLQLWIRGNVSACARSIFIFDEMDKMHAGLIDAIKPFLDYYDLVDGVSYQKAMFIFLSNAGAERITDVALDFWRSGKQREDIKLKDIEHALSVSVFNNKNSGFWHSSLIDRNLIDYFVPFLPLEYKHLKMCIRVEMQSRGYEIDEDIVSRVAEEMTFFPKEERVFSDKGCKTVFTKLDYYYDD
Sequence of NADPH oxidase 5 (Homo sapiens) (Q96PH1 whole entry, looked up): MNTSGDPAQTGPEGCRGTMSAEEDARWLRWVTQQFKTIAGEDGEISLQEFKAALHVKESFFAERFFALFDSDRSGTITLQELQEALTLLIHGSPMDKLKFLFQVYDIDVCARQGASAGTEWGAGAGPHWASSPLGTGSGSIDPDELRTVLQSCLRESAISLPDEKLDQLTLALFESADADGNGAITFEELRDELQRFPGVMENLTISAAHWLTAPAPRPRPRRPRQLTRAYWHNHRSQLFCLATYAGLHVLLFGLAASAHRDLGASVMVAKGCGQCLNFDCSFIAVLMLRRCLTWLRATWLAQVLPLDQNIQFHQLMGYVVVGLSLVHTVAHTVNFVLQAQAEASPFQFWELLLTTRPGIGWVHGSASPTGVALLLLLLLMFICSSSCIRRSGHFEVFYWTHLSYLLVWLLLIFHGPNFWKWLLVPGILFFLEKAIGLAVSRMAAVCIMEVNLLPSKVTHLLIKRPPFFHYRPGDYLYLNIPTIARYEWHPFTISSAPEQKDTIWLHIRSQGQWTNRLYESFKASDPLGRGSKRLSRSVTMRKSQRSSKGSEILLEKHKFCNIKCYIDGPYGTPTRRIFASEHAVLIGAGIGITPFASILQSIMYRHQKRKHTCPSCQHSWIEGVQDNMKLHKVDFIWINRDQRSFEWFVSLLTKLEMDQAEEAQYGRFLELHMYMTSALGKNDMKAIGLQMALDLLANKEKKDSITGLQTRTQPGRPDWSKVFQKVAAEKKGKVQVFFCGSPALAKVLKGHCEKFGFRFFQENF
Sequence of NADPH oxidase 2 (Homo sapiens) (P04839 whole entry, looked up): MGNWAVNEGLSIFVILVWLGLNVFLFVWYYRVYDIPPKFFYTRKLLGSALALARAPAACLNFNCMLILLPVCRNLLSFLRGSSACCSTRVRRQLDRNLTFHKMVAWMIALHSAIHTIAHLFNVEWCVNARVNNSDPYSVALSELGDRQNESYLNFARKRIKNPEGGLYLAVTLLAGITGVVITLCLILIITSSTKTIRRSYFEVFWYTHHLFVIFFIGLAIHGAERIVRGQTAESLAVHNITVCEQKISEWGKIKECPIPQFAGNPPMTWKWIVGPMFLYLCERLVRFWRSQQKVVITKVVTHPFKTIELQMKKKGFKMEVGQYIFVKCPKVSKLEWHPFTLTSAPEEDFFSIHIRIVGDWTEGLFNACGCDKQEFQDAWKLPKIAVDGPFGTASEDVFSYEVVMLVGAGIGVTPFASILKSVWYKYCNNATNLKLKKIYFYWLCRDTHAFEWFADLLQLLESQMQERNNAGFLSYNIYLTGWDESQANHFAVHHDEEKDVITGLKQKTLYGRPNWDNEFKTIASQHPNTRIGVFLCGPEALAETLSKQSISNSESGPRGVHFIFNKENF
Sequence of NADPH oxidase 4 (Homo sapiens) (Q9NPH5 whole entry, looked up): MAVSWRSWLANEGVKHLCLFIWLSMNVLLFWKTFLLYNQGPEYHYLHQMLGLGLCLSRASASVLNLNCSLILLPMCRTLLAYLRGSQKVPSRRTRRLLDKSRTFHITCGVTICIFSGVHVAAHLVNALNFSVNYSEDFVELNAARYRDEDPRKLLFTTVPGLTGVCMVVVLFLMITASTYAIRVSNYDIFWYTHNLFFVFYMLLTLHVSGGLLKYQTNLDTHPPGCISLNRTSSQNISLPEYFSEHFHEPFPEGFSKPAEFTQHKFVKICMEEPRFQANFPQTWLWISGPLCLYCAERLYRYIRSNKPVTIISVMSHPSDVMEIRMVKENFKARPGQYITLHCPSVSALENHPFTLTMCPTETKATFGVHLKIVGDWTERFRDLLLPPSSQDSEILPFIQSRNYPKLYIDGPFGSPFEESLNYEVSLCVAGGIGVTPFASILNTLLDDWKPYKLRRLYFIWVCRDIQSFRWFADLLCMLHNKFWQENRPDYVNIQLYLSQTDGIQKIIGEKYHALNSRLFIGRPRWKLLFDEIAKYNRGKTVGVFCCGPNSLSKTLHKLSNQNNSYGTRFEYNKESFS
Sequence of Streptavidin (Streptomyces avidinii) (P22629 whole entry, looked up): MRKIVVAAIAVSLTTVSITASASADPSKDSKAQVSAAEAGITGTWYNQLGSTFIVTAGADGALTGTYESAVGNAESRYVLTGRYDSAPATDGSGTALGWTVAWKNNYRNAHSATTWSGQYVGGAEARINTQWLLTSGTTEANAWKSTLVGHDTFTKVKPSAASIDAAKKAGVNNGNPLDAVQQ

Turning to `CCOC(=O)C[C@H]1[C@H](OC(=O)c2cc3ccccc3oc2=O)[C@@H](NC(=O)c2ccc(-c3ccccc3)cc2)c2cc(OCCCO)ccc2N1C(=O)Cc1ccc(OC)cc1`, the composite z-score in assay [1] was 0.391; in [6] it was 0.385; in assay [7] it was -0.0095; in the assay with Torsin-1A (Homo sapiens) [8] it was 0.195; with Torsin-1A (Homo sapiens) [9] it was 0.775; in [10] it was 0.989. In addition, in [12], the composite z-score is -0.0162. For the same compound, the z-score in assay [2] is -0.346 (inactive); in assay [3] it was -0.301 (inactive); in assay [4] it was 0.666 (inactive); in assay [5] it was 0.0179 (inactive); in [11], -0.601 (inactive); in [13], 20.3 (active). The z-score is 5.12 (inactive) in [14]; 0.557 (inactive) in assay [15]; 1.04 (inactive) in assay [16]; -0.192 in [17]; 1.38 (inactive) in [18]; 1.08 (inactive) in assay [19]. In assay [20], this compound yielded a z-score of 1.23.

Turning to `COC(=O)[C@@]1(Cc2ccc(F)cc2)[C@H]2c3cc(C(=O)N(C)C)n(CCF)c3C[C@H]2CN1C(=O)c1ccccc1`, the composite z-score in assay [1] is 0.101; in [6], 0.471; in assay [7], 0.117; in the assay with Torsin-1A (Homo sapiens) [8], 0.632; with Torsin-1A (Homo sapiens) [9], 0.606; in [10], -0.447. Also, the composite z-score in assay [12] is -0.012. Also, the z-score was -1.56 (inactive) in assay [2]; -0.501 (inactive) in [3]; -0.375 (inactive) in assay [4]; 0.25 (inactive) in assay [5]; 1.28 (inactive) in [11]; 2.02 (inactive) in assay [13]. The z-score in [14] was -0.771 (inactive); in assay [15], -1.04 (inactive); in assay [16], -1.29 (inactive); in assay [17], 0.456; in assay [18] it was 0.532 (inactive); in assay [19] it was 0.864 (inactive). This compound gave a z-score in assay [20] of -3.46.

`COc1cc2c(cc1O)C(C)N(Cc1sc3ccccc3c1Cl)CC2` (stereo not given): the composite z-score in assay [1] was -0.434; in assay [6] it was 0.105; in assay [7] it was 0.0021; with Torsin-1A (Homo sapiens) [8] it was -1.22; with Torsin-1A (Homo sapiens) [9] it was -1.28; in assay [10], -0.985. In addition, the composite z-score in assay [12] is -0.145. The z-score in [2] is -0.693 (inactive); in assay [3] it was -0.432 (inactive); in assay [4] it was -0.258 (inactive); in assay [5], -0.487 (inactive); in [11] it was 0.268 (inactive); in assay [13], 4.05 (inactive). Further, the z-score is 2.4 (inactive) in assay [14]; 0.334 (inactive) in [15]; 1.85 (inactive) in assay [16]; -0.43 in assay [17]; -3.7 (inactive) in assay [18]; -2.3 (inactive) in [19]. Besides, in assay [20], the z-score is -3.2.

With `O=C(NCCN1CCOCC1)[C@@H]1c2ccccc2C(=O)N(CC23CC4CC(CC(C4)C2)C3)[C@H]1c1ccc(CO)cc1`, the composite z-score stood at 0.617 in [1]; 1.12 in [6]; 0.0542 in assay [7]; 0.51 in the assay with Torsin-1A (Homo sapiens) [8]; 1.47 with Torsin-1A (Homo sapiens) [9]; 0.506 in assay [10]. In [12], this compound displayed a composite z-score of 0.409. In addition, the z-score is -2.69 (inactive) in [2]; -0.634 (inactive) in assay [3]; 0.441 (inactive) in assay [4]; -0.0639 (inactive) in assay [5]; 0.0865 (inactive) in assay [11]; 2.89 (inactive) in assay [13]. Moreover, the z-score in assay [14] is 1.09 (inactive); in assay [15], 1.29 (inactive); in assay [16], 0.744 (inactive); in [17], -0.407; in [18] it was -0.0458 (inactive); in [19] it was -1.7 (inactive). Besides, the z-score in assay [20] is -1.61.
